The values below come from PubChem BioAssay.

Potency and affinity values are given separately. Records with an inconclusive call do not appear. Entries that show only a call come without a potency. The source made the active and inactive calls.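 How the source made its calls, unless noted: active means signal drop whose fitted half-maximal concentration is at most twice the top valid dose, in every test run; inconclusive means mixed calls across runs, poor fit, or flat 30 to 70% inhibition; inactive means wrong direction, flat within 30%, or potency beyond limit.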

One experiment in a line: cytotoxicity in PAX8-dependent RMG-1 cells, dose response, cell-based, cherry-pick (AID 687029).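 Further: cells exposed to compound for 96 hours.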 The note with it: RMG-1 viability, CellTiterGlo ATP luminescence, 96 h; series mostly up to 35 µM. For orientation: Cellular ATP, detected with luciferase, serves as a proxy for viable cell number.
On to `COc1ccc(N(C(=O)CCl)C(C(=O)NCCc2ccccc2)c2cccs2)cc1` (configuration not stated), for which the molecule was classed as inactive. On to `COc1ccc(-c2cc(CNc3nc(NC(C)C)nc4cc(-c5ccccc5)sc34)on2)cc1`, for which the call was inactive. The same measure, in the same setting: the result for `CCCCCCN(C(=O)CCl)c1ccccc1` reads “inactive”; that for `NC1=C(Br)C(=O)c2ncccc2C1=O`, “inactive”; that for `C[C@H]1CN([C@@H](C)CO)C(=O)c2c(c3ccccc3n2C)-c2ccccc2CO[C@H]1CN(C)S(=O)(=O)c1ccc([N+](=O)[O-])cc1`, “inactive”. In the case of `O=C(O)c1ccc(N/N=C/c2ccc3c(c2)OCO3)cc1`, the molecule was classed as inactive. Still for that read-out and setting: the result for `O=C(CCl)N=c1sccn1Cc1cccc2ccccc12` reads “inactive”; that for `C=C1C(=O)C23C(O)C1CCC2C12CCCC(C)(COC(C)=O)C1C(O)C3(O)OC2` (configuration not stated), “inactive”. Still for that read-out and setting: with `COc1ccc2nc(C)cc(N/N=C/c3cccc(OC)c3O)c2c1` the entry was “inactive”; with `Nc1nc(N)c2c(ccc3c2ccn3Cc2cccc([N+](=O)[O-])c2)n1`, “inactive”; with `C(=NNc1ccc2ccccc2n1)c1ccccn1`, “inactive”. Still for that read-out and setting: with `CC(=NNc1ccc2ccccc2n1)c1ccccn1` the entry was “inactive”; with `Cc1cc(Br)c(OCc2ccc(C(=O)N/N=C/c3ccc[nH]3)cc2)c(Br)c1`, “inactive”. As to `CCS(=O)(=O)c1ccc(N=Nc2ccc(O)c3ncccc23)c(OC)c1`, the call was inactive.

For `O=C(CCl)N(c1ccccc1)C1CCCCC1`, the molecule was called inactive.

Consider `CCCCCN=C(N)N/N=C/c1c[nH]c2ccc(OC)cc12`, for which the call was inactive.

For `CCN1CCN(Cc2ccc(NC(=O)c3ccc(C)c(NC(=O)C(=O)c4c[nH]c5ccccc45)c3)cc2C(F)(F)F)CC1`, the molecule was classed as inactive. On the same count and under the same terms, with `Clc1ccc(Cn2ncc3c(N4CCN(c5ccccc5)CC4)ncnc32)cc1` the entry was “inactive”. For the molecule `CCOc1ccccc1NC(=O)c1nc(S(=O)(=O)Cc2cccc(C)c2)ncc1Cl`, the result was inactive. The same measure, in the same setting: the result for `C[C@@H]1CN([C@@H](C)CO)C(=O)Cc2cc(NS(=O)(=O)c3ccccc3)ccc2O[C@H]1CN(C)Cc1ccc(Cl)c(Cl)c1` reads “inactive”; that for `CC(=O)/C=C/n1c(=S)oc2ccccc21`, “inactive”.

With `COc1ccc(OCc2cccc(C(=O)Nc3cc(C)on3)c2)cc1`, the call was inactive.

Regarding `COc1ccccc1NC(=O)c1nc(S(=O)(=O)Cc2ccccc2)ncc1Cl`, the call was inactive. For the molecule `OCC1OC(n2cnc3c(NCc4ccccc4O)ncnc32)C(O)C1O` (configuration not stated), the call was inactive. Same read-out and setting: the result for `O=c1c(Cl)c(Cl)cnn1-c1ccccc1` reads “inactive”; that for `COC(=O)C1=C(C)N(Cc2cccc(C(F)(F)F)c2)C(=NCc2ccc(OC)cc2)NC1c1cccc(F)c1` (configuration not stated), “inactive”; that for `CCS(=O)(=O)c1ncc(Cl)c(C(=O)Nc2ccc(S(=O)(=O)N3CCC(C)CC3)cc2)n1`, “inactive”. On to `CC(C)(C)OC(=O)NCCCC[C@H](NC(=O)c1[nH]cnc1C(=O)Nc1ccc(CNC(=O)OC(C)(C)C)cc1)C(=O)OC(C)(C)C`, for which the outcome was inactive. Take `O=C1C(=O)c2cccnc2-c2ncccc21`: the call was inactive.

With `Cc1nc(-c2ccc(NC(=O)c3ccco3)cc2)cs1`, the molecule was called inactive.

`Cc1ccc(Cl)cc1NC1=C/C(=N\S(=O)(=O)c2cccs2)c2ccccc2C1=O`: the call was inactive.

For the molecule `COC(=O)C1=C(C)N(Cc2ccc(C(F)(F)F)cc2)C(=NCc2ccccc2)NC1c1cccc(Cl)c1` (configuration not stated), the molecule was classed as inactive.

Turning to `COC1=CC(=O)c2c(ccc3ncnc(N)c23)C1=O`, the result was inactive. The same measure, in the same setting: with `O=C(Nc1ccc([N+](=O)[O-])cc1)C(=O)Nc1cccc(C(=O)O)c1` the entry was “inactive”. For the molecule `Cc1onc(C(=O)N2CCN(C(c3ccccc3)c3ccccc3)CC2)c1[N+](=O)[O-]`, the result was inactive. The same measure, in the same setting: the result for `O=C(NC1=C(NC2CCS(=O)(=O)C2)C(=O)c2ccccc2C1=O)c1ccccc1` (configuration not stated) reads “inactive”; that for `COc1ccc(OCc2cccc(C(=O)Nn3cc([N+](=O)[O-])cn3)c2)cc1`, “inactive”; that for `Cc1ccc(Cn2ccsc2=NC(=O)CCl)cc1`, “inactive”. On the same count and under the same terms, with `CN(C)CCNC(=O)c1cccc(-c2cnc3c(NC=O)cc(-c4cccc(C(F)(F)F)c4)cn23)c1` the entry was “inactive”.

Another experiment can be described thus: cytotoxicity in IOSE-T80 ovarian epithelial cells, dose response, selectivity assay for PAX8 inhibitor project, cell-based, cherry-pick (AID 687032;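 active means fitted half-maximal concentration for viability loss no higher than twice the top valid dose, in every repeat run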;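 further: cells exposed to compound for 96 h before reading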). Conditions: CellTiterGlo ATP luminescence, 96 h; series mostly up to 35 µM.
Turning to `C[C@H]1CN([C@@H](C)CO)C(=O)c2c(c3ccccc3n2C)-c2ccccc2CO[C@H]1CN(C)S(=O)(=O)c1ccc([N+](=O)[O-])cc1`, the molecule was classed as inactive. Same read-out and setting: the result for `O=c1c(Cl)c(Cl)cnn1-c1ccccc1` reads “inactive”. The same measure, in the same setting: the result for `COC(=O)C1=C(C)N(Cc2ccc(C(F)(F)F)cc2)C(=NCc2ccccc2)NC1c1cccc(Cl)c1` (configuration not stated) reads “inactive”.
